Screening results deposited in PubChem by several laboratories.
FadD28 FP inh: blocks FadD28 binding to the bisubstrate probe; fluorescence polarization; inhibition, % at 12.5 µM; 360,000 tested, 0.22% active; AID 588549; in the data active = inhibition above about 8.5%, passing the limit was not always enough
PriA SSB inh: K. pneumoniae PriA-SSBct interaction inhibition. AlphaScreen SSBct-PriA binding, biotinylated peptide. inhibition, % at 33 µM. 430,000 tested, 0.6% active. AID 1272365; in the data active = inhibition mostly above about 37%, no sharp cut-off; inactive = mostly below about 20%
PrPC TRFRET: cell surface PrPC inhibition, primary TR-FRET screen. TR-FRET read-out. inhibition, % at 13.8 µM. 370,000 tested, 0.43% active; in the data active = inhibition above about 24%
PrP 5UTR inh: suppresses PrP 5' UTR mRNA reporter expression; cell-based PrP 5' UTR mRNA reporter, plate reader; inhibition, % (test concentration not listed); 340,000 tested, 0.35% active; in the data active = inhibition above about 52%
BH1578 lux ind: induces V. cholerae light production without autoinducers | AID 588436 | V. cholerae BH1578 lux reporter, luminescence, 6 h | 350,000 tested, 0.16% active | activation, % at 18.7 µM; in the data active = activation mostly above about 9.7%, no sharp cut-off
PrPC TRFRET cf: confirmation of inhibitors of cell surface human prion protein; inhibition, % at 13.8 µM; 1,500 tested, 65% active; cell surface PrPC level, TR-FRET; shares compounds with PrPC TRFRET; in the data active = inhibition above about 25%
LD9 cytotox: kills or reduces viability of LD9 cells in PrPc counter-screen | shares compounds with PrPC TRFRET | LD9 cells cytotoxicity, luminescence viability | inhibition, % at 13.8 µM | 1,500 tested, 29% active; in the data active = inhibition above about 9.5%
Numbers stand for hits; – = inactive; · = no result given; + = active, no number. An excerpt weighted towards active compounds, which were near 1.4% of everything screened.

SMILES | FadD28 FP inh | PriA SSB inh | PrPC TRFRET | PrP 5UTR inh | BH1578 lux ind | PrPC TRFRET cf | LD9 cytotox
COc1ccc(S(=O)(=O)Nc2ccc(C)cc2)cc1N(C)S(=O)(=O)c1ccc(Cl)cc1 | – | – | 24.7 | – | – | – | –
CCNC(=O)Cc1csc(NC(=O)C(C)(C)C)n1 | · | – | · | · | · | · | ·
COc1cc2[nH]c(=S)n(NC(=O)c3ccccc3)c(=O)c2cc1OC | – | – | 36.4 | – | + | 50.0 | –
CCOc1ccc(S(=O)(=O)NCCc2ccc3c(c2)CCCN3C)cc1 | · | – | · | · | · | · | ·
Cc1cc(SC(C)C(=O)O)nc2ccccc12 (stereo unspecified) | – | – | 46.4 | – | – | 75.5 | –
N/C(=N\OC(=O)COc1ccc2ccccc2c1Br)c1ccccn1 | – | · | 58.9 | – | – | 83.8 | –
O=C(Nc1ccc(OC(F)F)cc1)Nc1cccc(C(F)(F)F)c1 | – | – | 34.8 | – | – | – | 21.6
CCCc1nc(SCC(=O)Nc2cc(C)on2)c2ccccc2n1 | – | – | 123 | – | – | 120 | –
CC(=O)Nc1ccc(NC(=O)C(=O)NCC(c2ccco2)N2CCc3ccccc32)cc1 (stereo unspecified) | – | – | – | – | – | · | ·
Cc1ccc(NC(=O)CC(N)C(=O)O)cc1 (stereo unspecified) | · | – | · | · | · | · | ·
CCc1cc2ccccc2nc1SCC(=O)Nc1cc(C)on1 | – | – | 30 | – | – | 69 | –
CO[C@H]([C@H](C)/C=C/N(C)C=O)[C@@H](C)C(=O)CC[C@H](C)[C@H](O)[C@H](C)[C@H]1OC(=O)/C=C/C(C)=C/C[C@H](O)C[C@@H]2C=CC[C@@H](C[C@H](OC)[C@@]3(CO3)[C@@H](OC)C[C@@H](OC)[C@@H]1C)O2 | · | · | 41.3 | · | · | 36.8 | 39.0
Cc1cc(NC(=O)CSc2nc(-c3cccs3)nc3ccccc23)no1 | – | – | 44 | – | – | 102 | –
O=C(Nc1cnn(CC2COc3ccccc3O2)c1)c1noc2c1CCCC2 (stereo unspecified) | · | – | · | · | · | · | ·
CC(Sc1ccc2ccccc2n1)C(=O)O (stereo unspecified) | – | – | 114.5 | – | – | 123.5 | –
COC(=O)C1=CO[C@@H](C)[C@H]2CN3CCc4c([nH]c5ccccc45)[C@@H]3C[C@H]12 | – | – | 25.1 | – | – | – | –
Cc1cc(NC(=O)CSc2ncnc3ccccc23)no1 | – | – | 36 | – | – | 94 | –
CCOC(=O)CSc1nc(COc2ccccc2)nc2ccccc12 | – | – | 59 | – | – | 60 | –
COC(=O)C1=CC(=O)C=C(OC)[C@@]12Oc1cc(C)cc(OC)c1C2=O | · | · | 59 | · | · | – | 98
Cc1cccc(C)c1NC(=O)CSc1nc(COc2ccccc2)nc2ccccc12 | – | – | – | – | – | · | ·
Cc1cc(NC(=O)C2CC2)n(-c2nc3c(cnn3-c3cccc(Cl)c3)c(=O)[nH]2)n1 | · | – | · | · | · | · | ·
Cc1cc(Cl)ccc1OCC(=O)Nc1cccc(S(=O)(=O)NC2=NCCCCC2)c1 | – | – | – | – | – | · | ·
Clc1ccccc1C=NNC1=Nc2cccc3cccc1c23 | · | – | · | · | · | · | ·
COc1ccc(OC)c(N/C(C)=C/C(=O)c2ccccc2)c1 | – | · | – | – | – | · | ·
CCCCNC(=O)CSc1nc(Cc2ccccc2)nc2ccccc12 | – | – | 28 | – | – | 38 | –
SMILES | FadD28 FP inh | PriA SSB inh | PrPC TRFRET | PrP 5UTR inh | BH1578 lux ind | PrPC TRFRET cf | LD9 cytotox
O=C(Cc1cccs1)NCCCS(=O)(=O)N1CCN(c2ccccn2)CC1 | · | – | · | · | · | · | ·
O=C(Cc1ccccc1)NCCS(=O)(=O)N1CCN(c2cccc(Cl)c2)CC1 | – | – | – | – | – | · | ·
O=C(CC1CCCC1)NCC1CC(=O)N(Cc2ccc(F)cc2)C1 (stereo unspecified) | · | – | · | · | · | · | ·
O=C(Cc1cccc2ccccc12)N/N=C/c1ccc(Sc2cccc3cccnc23)o1 | · | – | – | · | · | · | ·
Cc1cc(NC(=O)CSc2nc(CCC3CCCC3)nc3ccccc23)no1 | – | – | 43 | – | – | 56 | –
CCCCNc1c([N+](=O)[O-])cc(C(=O)O)cc1[N+](=O)[O-] | – | – | – | – | – | · | ·
CC(=NNC(=O)CSc1nc2ccccc2s1)c1ccncc1 | · | – | · | · | · | · | ·
CC1=CC2OC3CC4OC(=O)/C=C/C=C/C(=O)OCCC(C)C(O)C(=O)OCC2(CC1)C4(C)C31CO1 (stereo unspecified) | · | – | · | · | · | · | ·
COCCCNc1ccn2nc(-c3ccc(OCc4ccccc4)cc3)cc2n1 | – | · | 42 | · | – | 30 | –
CC1(C)COc2cc(NS(=O)(=O)c3cccc(Cl)c3)ccc2NC1=O | · | – | · | · | · | · | ·
O=C(N/N=C/c1ccc(O)cc1O)c1ccc(CN2C(=O)c3cccc4cccc2c34)cc1 | – | · | 31 | – | – | 29 | 19
COc1ccccc1[C@H](CNC(=O)Cc1cccc2ccccc12)OC | · | – | · | · | · | · | ·
CC(C)(C)c1ccc(-n2nc(C#N)c(Cl)cc2=O)cc1 | – | – | 69 | – | – | 70 | 98
CCOC(=O)N1CCN(C(=O)COc2ccc3ccccc3c2Br)CC1 | – | – | 49.6 | – | – | 78.7 | –
OC[C@@H]1CN(Cc2ccc(Cl)cc2)C[C@H](n2cnc3c(Nc4ccccc4)ncnc32)O1 | – | · | 41 | · | – | – | –
Cc1ccc(S(=O)(=O)N2CCCCC2)cc1NC(=O)CSc1ncnc2ccccc12 | – | – | 62.7 | – | – | 71.1 | –
CCOC(=O)CSc1nc(C(C)C)nc2ccccc12 | – | – | 110 | – | – | 123 | –
CC1=C(C(=O)c2ccccc2)C(c2ccc(OC(F)F)cc2)NC(=S)N1 (stereo unspecified) | – | – | 50 | – | – | 47 | –
COC(=O)c1cc(C)sc1NC(=O)C1C2C=CC(CC2)C1C(=O)O (stereo unspecified) | – | – | – | – | – | · | ·
Cc1cc([N+](=O)[O-])nn1Cc1ccc(C(=O)N/N=C/c2ccc(O)cc2O)cc1 | – | · | 32 | – | – | 29 | 21
CC(C)(C)OC(=O)N1CCC(N[C@@H](Cc2ccccc2)C(=O)NCCc2c[nH]c3ccccc23)(C(=O)NC2CCCCC2)CC1 | · | · | 26.7 | · | · | – | –
CC(=O)Oc1c(C(C)C)cc(N(C(C)=O)c2ccccc2)cc1C(C)C | – | – | 36.2 | – | – | 29.0 | –
C=CCOC(=O)c1[nH]c2c(c1C)C(=O)CC(c1ccco1)C2 (stereo unspecified) | · | – | · | · | · | · | ·
CCCOc1ccc(C2NC(=S)NC(C)=C2C(=O)c2ccccc2)cc1OC (stereo unspecified) | – | – | 50 | – | – | 53 | –
CCCNC(=S)NC1CCCC1 | – | – | – | – | – | · | ·
CCOc1ccc(CSC(=N)N)cc1 | – | – | – | – | – | · | ·
